# GLP1R inv ag: acts as inverse agonist at human GLP-1 receptor; actives 1.6% (n = 410,000); Potency, µM (highest dose often 38.3 µM), inactives show at the highest dose activity change, negative = inhibition, hits mostly inhibitors; HEK293 GLP-1R CRE-luciferase, luminescence, 24 h; GLP-1R form is constitutively active; P43220; further: on the % scale 0 is the no-effect control and ±100 the full control effect; nearly all actives have a fitted effect of over 55% in size
# Target sequence (P43220 whole entry, looked up): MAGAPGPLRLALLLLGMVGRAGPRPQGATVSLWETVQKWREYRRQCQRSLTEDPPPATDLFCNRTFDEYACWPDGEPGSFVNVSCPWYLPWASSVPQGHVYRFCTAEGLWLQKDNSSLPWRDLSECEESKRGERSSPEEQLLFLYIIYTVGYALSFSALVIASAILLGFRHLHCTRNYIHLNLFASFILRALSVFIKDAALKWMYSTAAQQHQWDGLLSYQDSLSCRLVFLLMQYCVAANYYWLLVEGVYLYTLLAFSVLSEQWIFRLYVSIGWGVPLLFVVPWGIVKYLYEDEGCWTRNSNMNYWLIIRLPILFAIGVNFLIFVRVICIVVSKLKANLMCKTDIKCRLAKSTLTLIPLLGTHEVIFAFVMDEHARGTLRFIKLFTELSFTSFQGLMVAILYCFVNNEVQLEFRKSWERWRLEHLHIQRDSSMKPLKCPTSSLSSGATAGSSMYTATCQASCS
#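 Cells are plated, allowed 12 hours at 37 deg C, then treated with compounds for 24 hr before luciferase detection reagent is added and luminescence is read after 12 min at room temperature. The HEK293 line carries constitutively active GLP-1R with a cAMP-responsive reporter.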
# HEK293 tox: cytotoxicity in counter-screen for GLP-1R inverse agonists; AID 624418; actives 0.13% (n = 410,000); HEK293 cAMP-luciferase reporter cells, luminescence, 24 h; Potency, µM (top dose mostly 38.3 µM), for the others: top-dose activity change, negative = inhibition, usual class: inhibitors;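 further: loss of luciferase light is scored as toxicity; on the % scale 0 is the no-effect control and ±100 the full control effect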
#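 Cells in DMEM/10% Nu serum/1% pen-strep, 1536-well format. Pre-incubated 12 h, dosed with 23 nL compound, incubated a further 24 h. Luciferase detection, 12 min at room temp, luminescence.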
# RORg inh: inhibitors of mouse ROR gamma transcriptional activity; P51450; AID 2551; Potency, µM (series often up to 53.6 µM), for the others: at the top dose activity change, negative = inhibition, actives largely listed as inhibitors; Drosophila S2 Gal4-RORgamma UAS-luciferase reporter, 20 h; actives 5.4% (n = 310,000); further: on the % scale 0 is the no-effect control and ±100 the full control effect; nearly all actives have a fitted effect of over 60% in size
#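 Read-out: Photinus luciferase luminescence; inhibitors lower reporter signal. Insect Schneider cells with Gal4-ROR gamma fusion under metallothionein promoter, UAS reporter; 700 uM final copper sulfate induction, 20 hr, ambient temperature.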
# GLP-1R agonist: agonists of human GLP-1 receptor; Potency, µM (series often up to 45.6 µM), without a hit: at the highest dose activation, hits mostly activators; P43220; AID 624172; HEK293 GLP-1R CRE-luciferase, luminescence, 4-6 h; cells express a hypersensitive GLP-1R form; actives 0.007% (n = 380,000); further: % of control where 0% means no effect
# Gal4-VP16 FLuc: counter-screen for ROR gamma inhibitors: Gal4-VP16 reporter. Drosophila S2 Gal4-VP16 UAS-luciferase, luminescence, 20 h. Potency, µM (titrated, usually from 53.6 µM), for the others: at the top dose activity, negative = inhibition, usual class: inhibitors. actives 3.5% (n = 310,000);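 further: Gal4-VP16 expression switched on by copper sulfate through the metallothionein promoter; on the % scale 0 is the no-effect control and ±100 the full control effect; nearly all actives have a fitted effect of over 50% in size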
# Active calls of the source: *; i = inactive; u = inconclusive; x = no result given. The list is not random: actives were taken first. Their share in the collection is about 5.9%. The call rests on the fitted dose curve; in most records, active means well fitted curve in the direction sought with a large enough effect; inconclusive means small, poorly fitted or top-dose-only effect, or another doubt; inactive means no such curve, though single readings can be large; an effect the other way counts as inactive or inconclusive. Potency means the concentration at half of the fitted maximal effect.
SMILES,GLP1R inv ag,HEK293 tox,RORg inh,GLP-1R agonist,Gal4-VP16 FLuc
CNc1ccncc1S(=O)(=O)NC,9%,0%,5%,-10%,-19%
CCOc1ccc(-c2cn3c(n2)sc2cc(C(=O)NCCCN(CC)CC)ccc23)cc1,10µM*,u,x,x,x
N#Cc1ccc(/C=C\c2nccc3c2[nH]c2ccccc23)cc1,u,142%,0.45µM*,8%,2.2µM*
COC(=O)COc1ccc(S(=O)(=O)NCc2ccncc2)cc1,-14%,-18%,u,-1%,2.8µM*
Fc1ccc(C2=NN(c3ccccc3)C(c3ccco3)C2)cc1 (stereo not given),u,33%,38%,0%,u
CCCCCCCCN1C(=O)[C@H](CC(=O)NCCc2ccccc2OC)C[C@@]2(C(=O)OCC)CCC=C12,13µM*,-14%,x,x,x
COc1ccc(NC(=S)NC(=O)c2cncc(Br)c2)c(OC)c1,16%,12%,2.5µM*,3%,u
CCOC(=O)C1=C(CSc2nc(C)ccc2C#N)OC(N)=C(C#N)C1c1cccc(OC)c1OC (stereo not given),4%,38%,20µM*,-6%,u
Fc1ccc(Nc2ccnc(-c3ccc4c(c3)OCO4)n2)cc1,x,x,30%,x,-8%
COc1ccccc1-n1c(CCn2nc(C)c(Br)c2C)n[nH]c1=S,15%,-1%,10µM*,1%,u
O=C(NC(=S)NCc1ccc(-c2nc3ccccc3s2)cc1)c1ccco1,-13%,-4%,7.1µM*,-15%,5.6µM*
Cn1ccnc1C(O)(c1nnc(-c2ccccc2)o1)C(F)(F)F (stereo not given),-10%,u,7.1µM*,-10%,u
C=NC(C(=O)NC1C(=O)N2C1SC(C)(C)C2C(=O)O)c1ccccc1 (stereo not given),x,x,2%,0%,-3%
Cc1cccc(-c2nnc(NC(=O)c3ccc(Cl)cc3)o2)c1,-11%,-24%,1.4µM*,-12%,1.4µM*
O=C(CN1C(=O)S/C(=C\c2ccccc2)C1=O)NNC(=O)c1ccccc1O,2%,-5%,-5%,0%,-9%
COc1ccccc1NS(=O)(=O)c1cccc2cccnc12,8%,-17%,1%,-4%,25%
C=C(CCC12O[C@H](C(=O)O)[C@@](O)(C(=O)O)[C@](C(=O)O)(O1)[C@H](OC(=O)/C=C/[C@@H](C)C[C@@H](C)CC)[C@H]2O)[C@@H](OC(C)=O)[C@H](C)Cc1ccccc1,x,x,-8%,x,-3%
COCCN(C(=S)Nc1ccc(C)c(C)c1)C(C)c1ccco1 (stereo not given),u,-10%,4.5µM*,14%,u
Cc1ccc(S(=O)(=O)C(CNC(=O)COc2ccccc2)c2ccco2)cc1 (stereo not given),8%,-10%,x,x,x
OC(c1cc(-c2ccc(C(F)(F)F)cc2)nc(C(F)(F)F)c1)C1CCCCN1 (stereo not given),u,-61%,u,-16%,22µM*
CCCc1nn2c(=O)cc(COC(=O)c3ccco3)nc2s1,12%,-5%,x,x,x
CO[C@@H](CCOCc1ccccc1)C[C@H]1O[C@H](C(=O)OC(C)C)C=C[C@@H]1C,x,x,-5%,x,-12%
CCOC(=O)c1ccc2c(c1)N(CC(=O)N(C)c1ccccc1)C(=O)c1ccccc1S2,-3%,-6%,x,28%,x
Cc1cccc(/N=C2/NC(=O)C(Cc3ccccc3)S2)n1 (stereo not given),-2%,20%,-23%,7%,-17%
COC(=O)c1sc(NC(=O)c2cc3nc(-c4ccc(Br)cc4)cc(C(F)(F)F)n3n2)c(C(=O)OC)c1C,12%,7%,x,x,x
SMILES,GLP1R inv ag,HEK293 tox,RORg inh,GLP-1R agonist,Gal4-VP16 FLuc
Cc1cccc(-n2c(-c3ccco3)n[nH]c2=S)c1,27%,-10%,11µM*,-7%,u
Fc1ccccc1NC(=S)NN(Cc1ccccc1)c1ccccc1,u,u,4.5µM*,-16%,10µM*
O=C(N/N=C/c1cccc(O)c1)c1ccc(COc2cccc3cccnc23)cc1,7%,-4%,45%,15%,-4%
CCOc1ccc(CN2C(=O)c3ccccc3Sc3ccc(C(=O)NCc4ccco4)cc32)cc1,u,-1%,x,-1%,x
COc1ccccc1-c1nnc(NC(=O)c2ccc(S(=O)(=O)N(C)C)cc2)o1,13%,-13%,0.71µM*,-9%,0.63µM*
CCCCNc1nc(C)nc2c1nc(C)n2CCC,x,x,u,x,-6%

# Screening results (PubChem BioAssay)
